# Bioassay records: PubChem BioAssay, National Center for Advancing Translational Sciences (NCATS)
# SARS PLP yeast: inhibitors of SARS-CoV papain-like protease in yeast; S. cerevisiae expressing SARS-CoV PLpro, growth rescue; hit rate 0.19% among 330,000; Potency, µM (titrated, usually from 32.9 µM), hits mostly activators; calls by dose curve; further: nearly all actives have a fitted effect of over 55% in size
# AMA1-RON2 inh: AMA1-RON2 (P. falciparum) interaction inhibition. AlphaScreen AMA1-biotinylated RON2 peptide binding. Potency, µM (titrated, usually from 58.2 µM), hits mostly inhibitors. hit rate 0.2% among 360,000. AID 720542; further: nearly all actives have a fitted effect of over 45% in size
#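 AMA1 (3D7) with his tag at 25 nM final met compounds first, then biotinylated RON2 peptide at 25 nM; detection used donor plus acceptor beads, 10 µg/mL apiece, read by AlphaScreen after 30 min at room temperature.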
# Pf growth 48h: inhibits P. falciparum growth in the first generation, 48 h. P. falciparum luciferase growth in erythrocytes, 48 h. Potency, µM (highest dose often 28.7 µM), hits mostly inhibitors. hit rate 5.9% among 310,000
#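 Cell-based growth assay: transgenic P. falciparum expressing firefly luciferase, cultured in red cells within RPMI 1640 containing 0.5% w/v Albumax, 24 mM bicarbonate and gentamycin. A drop in luciferase activity indicates inhibition.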
# Pf growth 96h: P. falciparum growth inhibition at 96 hours | P. falciparum luciferase reporter growth, 96 h | Potency, µM (highest dose often 28.7 µM), most hits filed as inhibitors | hit rate 6.9% among 320,000 | AID 504834
#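 Compounds incubated with erythrocytes infected by luciferase-expressing P. falciparum (2% hematocrit, 0.05% parasitemia final) for 96 hours, 37 C in 5% CO2. Growth inhibition scored as decreased luciferase luminescence.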
# A number is an active result; i = inactive; ? = inconclusive; nt = no result shown; [ ] = another dose, or the depositor's remark. Most compounds without a hit are left out; they make up all but 9.4% or so of the library. Unless noted, the call rests on the fitted dose curve; in most records, active means well fitted curve in the direction sought with a large enough effect; inconclusive means small, poorly fitted or top-dose-only effect, or another doubt; inactive means no such curve, though single readings can be large; an effect the other way counts as inactive or inconclusive.
SMILES,SARS PLP yeast,AMA1-RON2 inh,Pf growth 48h,Pf growth 96h
CCC(=O)N(Cc1cc(=O)[nH]c2ccccc12)c1ccccc1,i,i,i,i
O=C(O)CNc1nc(-c2ccccc2)c2cc([N+](=O)[O-])ccc2n1,i,i,i,i
CCOC(=O)N1C(=O)[C@](CC)(c2ccccc2)N1C(=O)OCC,i,i,i,i
CCOc1ccc(NCc2nnc(SCc3ccc(Cl)cc3)n2-c2ccccc2)cc1,i,32µM,?,i
CCOP(=O)(OCC)c1ccc(O)cc1,i,i,i,i
O=C1CC[C@@H](CN(Cc2ccccn2)Cc2nc(Cc3ccccc3)no2)N1,i,i,i,17µM
Fc1ccc(-c2csc3[n+]2CCS3)cc1,i,i,10.4µM,4.15µM
CCOC(=O)c1c(OCC)[nH]c2c1cc(O)c1ccccc12,i,15µM,nt,i
COc1cccc(Cn2nnc(C(=O)Nc3cc(C)ccc3OC)c2N)c1,i,i,nt,?
CC(=O)Nc1ccc(OC(=O)N(C)c2ccc(C)cc2)cc1,i,i,?,9.3µM
CC1(C)Cc2c(C#N)c(N3CCOCC3)nc(-c3ccccc3)c2CO1,i,i,10µM,?
O=[N+]([O-])c1ccc(N2CCCCC2)nc1N1CCCCC1,i,?,2.08µM,3.29µM
CCOc1c(Br)ccc2c1sc1nc[nH]c(=O)c12,i,i,i,9.28µM
O=C(N[C@H]1CCC(=O)N([C@H](CSc2ccccc2)Cc2ccccc2)CC1)OCc1ccccc1,i,i,?,8.3µM
CCOC(=O)CCC(=O)O[C@H]1[C@H](O[C@@H]2[C@@H](C)[C@H](O[C@H]3C[C@@](C)(OC)[C@@H](O)[C@H](C)O3)[C@@H](C)C(=O)O[C@H](CC)[C@@](C)(O)[C@H](O)[C@@H](C)C(=O)[C@H](C)C[C@@]2(C)O)O[C@H](C)C[C@@H]1N(C)C,i,i,i,5.2µM
COc1cccc(C(=O)/C=C/Nc2ccc(S(=O)(=O)Nc3ncccn3)cc2)c1,i,i[2.32 µM],i,?
CCOC(=O)c1cc(-c2ccccc2)sc1NC(=O)C(C)OC(=O)c1ccncc1 (stereo not given),i,i,i,i
C=CCn1c(C)nnc1SCC(=O)N1c2ccccc2NC(=O)C1(C)C,nt,i,nt,nt
COc1ccc(NC(=O)c2nn(C34CC5CC(CC(C5)C3)C4)cc2[N+](=O)[O-])cc1,i,i,4.7µM,i
CC1(C)Cc2c(sc3c2c(=N)n(Cc2ccco2)c(=O)n3CC(=O)Nc2cccc(Cl)c2)CO1,i,i,?,10.4µM
CN(C)S(=O)(=O)c1cccc(NC(=O)COC(=O)CCC(=O)c2cccs2)c1,i,i,i,i
COc1ccc(C(=O)NCC(=O)OCc2nc(N)nc(Nc3ccccc3C)n2)cc1,i,i,i,?
N#Cc1cc2ccccc2n2nnnc12,i,i,i,i
Cc1nn(C)cc1CN1CCCC(C(=O)c2ccc(-c3ccccc3)c(F)c2)C1 (stereo not given),i,i,15µM,i
COc1ccc(C2C=C(C)Nc3nc(SC)nn32)cc1 (stereo not given),i,i,i,?
SMILES,SARS PLP yeast,AMA1-RON2 inh,Pf growth 48h,Pf growth 96h
CC(C)C(=O)Nc1nnc(SCC(=O)NCc2ccc3c(c2)OCO3)s1,i,i,?,i
Cc1c2cnn(CC(=O)N3CCC4(CC3)OCCO4)c(=O)c2c(C)n1Cc1ccccc1F,i,i,i,0.01µM
COc1ccc(-c2cn3cccnc3n2)cc1NC(=O)c1ccc(Br)o1,i,i,i,10.4µM
CCC(C)n1c(-c2ccco2)nc2nc3ccccc3nc21 (stereo not given),i,nt,?,10µM
CC(C)Oc1cccc(C(=O)C2CCCN(Cc3ccc4nonc4c3)C2)c1 (stereo not given),i,i,i,i
O=C(CSc1ncn[nH]1)NNC(=O)c1ccccc1,i,i,i,i
N#CCCN1CCN(C(=S)c2ccc(-c3cc(Cl)ccc3Cl)o2)CC1,i,?,?,5.2µM
O=C(Nc1ccc2ccccc2c1)c1nn(C23CC4CC(CC(C4)C2)C3)cc1Br,i,i,?,?
NC(=O)c1ccccc1N/C=C/C(=O)c1ccccc1,i,i,i,i
O=C(NCCc1ccccc1)C1(c2ccccc2)CCCC1,i,i,i,13.1µM
Cc1nnc(N2CCC(C(=O)NC3CCC(C)CC3)CC2)c2nn(-c3ccc(Cl)cc3)c(C)c12 (stereo not given),i,i,i,?
CC(C)N(C(=O)[C@H]1C[C@H](CC(=O)NCc2cccc(C(F)(F)F)c2)C(=O)N2CCc3c([nH]c4cc(-c5ccco5)ccc34)[C@]12C)C(C)C,i,i,nt,nt
Cc1ccc(S(=O)(=O)N2CCC(C(=O)NCc3ccccc3Cl)CC2)cc1,i,i,nt,10µM
